{
  "source": "PubChem BioAssay (NCI)",
  "note": "The panel holds about 83,000 compounds, 20% with a hit somewhere; the sample as a whole holds those more often.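 Method: cells in 96-well plates; compound added at one concentration; 48 h incubation; percent growth measured; values under 10 scored active.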 Values without a mark were called inactive. Calls of active or inactive are those of the source.",
  "data": [
    {"test_system": "SF-295 CNS", "assay": "NCI-60 one-dose screen, 48 h (100 = growth as untreated, 0 = no growth, -100 = all killed)", "details": "10 µM unless noted", "values": [
      {"smiles": "O=C1/C(=C/c2ccc(O)cc2)COc2ccc(-c3ccccc3)cc21", "growth": "89.8%"},
      {"smiles": "CC(=O)N1N=C(c2cccc(Nc3ccncc3)c2)CC1c1ccc2c(c1)OCO2", "note": "(stereo not drawn)", "growth": "89.9%"},
      {"smiles": "Clc1nc(Cl)c2ncn(CCOCCn3cnc4c(Cl)nc(Cl)nc43)c2n1", "growth": "-91.9% (active)"},
      {"smiles": "COc1ccc(/C=C2\\COc3ccc(-c4ccccc4)cc3C2=O)cc1O", "growth": "24.2%"},
      {"smiles": "Cc1c2c(cc[n+]1Cc1ccccc1)c1ccc(OCC3CCCCC3)cc1n2CC1CCCCC1", "growth": "-92.8% (active)"},
      {"smiles": "CC[N+](CC)(CCCC(C)[N+]1(Cc2ccccc2)C(C)=CC=C1C)Cc1ccccc1", "note": "(stereo not drawn)", "growth": "97.8%"},
      {"smiles": "CN1C(=O)N(C)[C@H]2NC(NN)=N[C@H]21", "growth": "101%"},
      {"smiles": "O=C(Nc1cccc(Cl)c1)Oc1c(Br)c(Br)c(Br)c(Br)c1Br", "growth": "79.2%"},
      {"smiles": "NC(=O)c1ncn(C2OC(CO)C(O)C2O)n1", "note": "(stereo not drawn)", "growth": "99.9%"},
      {"smiles": "COc1cc(/C=C/C(=O)c2c(C)oc3nc[nH]c(=O)c23)ccc1O", "growth": "99.3%"},
      {"smiles": "COc1cc(NCCCN(CC(C)C)CC(C)C)c2ncccc2c1", "growth": "89.4%"},
      {"smiles": "O=[N+]([O-])c1cccc(-c2nc(-c3ccc(Cl)cc3Cl)cn2-c2ccccc2)c1", "growth": "-74.3% (active)"},
      {"smiles": "O=C(N/N=C/c1ccc(F)cc1)c1ccccc1Nc1cccc(C(F)(F)F)c1", "growth": "121%"},
      {"smiles": "COc1ccc(Cn2nc(-c3cc(OC)c(OC)c(OC)c3)c3c2CCc2cnoc2-3)cc1OC", "growth": "47.6%"},
      {"smiles": "Fc1ccc(C2CC(c3cccc(Nc4ccncc4)c3)=NN2c2ccccc2)cc1", "note": "(stereo not drawn)", "growth": "73.4%"},
      {"smiles": "CCn1cc(C2NC(=O)c3ccccc3N2)c2cccc(C)c21", "note": "(stereo not drawn)", "growth": "3.52% (active)"},
      {"smiles": "Cc1nc2sc(C(=O)Nc3ccccc3)c(N)c2cc1C(=O)c1ccc(C(F)(F)F)cc1", "growth": "94.2%"},
      {"smiles": "CC(=O)c1c(C)[nH]c(-c2nc3ccc(N4CCN(C)CC4)cc3[nH]2)c1-c1ccccc1", "growth": "38.1%"},
      {"smiles": "CCC1(CC)NC(=O)c2c(c3ccc(Cl)c(Cl)c3n2C)C1C#N", "note": "(stereo not drawn)", "growth": "102%"},
      {"smiles": "O=C(Nc1ccc(F)cc1)c1c(NC(=O)C(F)(F)F)sc2c1CCCCC2", "growth": "-42.4% (active)"},
      {"smiles": "O=C(NCCN1CCOCC1)OCc1nc2nc(Cl)nc(N3CCOCC3)c2[nH]1", "growth": "94.6%"},
      {"smiles": "CC(C)[N+](C)(CCOC(COc1ccccc1)COc1ccccc1)C(C)C", "growth": "98.9%"},
      {"smiles": "COc1ccc(C(=O)c2cc3c(N)c(C(=O)Nc4cccc(Cl)c4C)sc3nc2C)cc1", "growth": "26.5%"},
      {"smiles": "COc1ccccc1/C=C1\\Oc2cc(OCCCN3CCCC3)ccc2C1=O", "growth": "99.2%"},
      {"smiles": "CCc1nc(C)cn1C(=O)OCc1nc2nc(Cl)nc(N3CCOCC3)c2[nH]1", "growth": "79.5%"},
      {"smiles": "CN1CCN(c2cc(F)c(NC3=C(Cl)C(=O)c4ncccc4C3=O)c(F)c2)CC1", "growth": "78.8%"},
      {"smiles": "COc1ccc(Cl)cc1NC(=O)c1c(NC(=O)C(F)(F)C(F)(F)F)sc2c1CCCCC2", "growth": "-25.2% (active)"},
      {"smiles": "COc1ccccc1/C=C1\\COc2ccc(-c3ccccc3)cc2C1=O", "growth": "22.2%"},
      {"smiles": "O=C(O)CCCCCCCCCCCCCCC(=O)O", "growth": "101%"},
      {"smiles": "NC(=O)C1(N2CCCCC2)CCN(CCCC(=O)c2ccc(F)cc2)CC1", "growth": "4.82% (active)"},
      {"smiles": "CCN1C(=O)/C(=c2\\sc3n(c2=O)NC2C(N=3)N(CC)C(=O)N2CC)c2ccccc21", "note": "(stereo not drawn)", "growth": "16.4%"},
      {"smiles": "CCCCCCCCCCCCCCCC(=O)OC[C@@]1(O)C[C@@]23CC[C@@H]4C(C)(C)[C@H](O)CC[C@@]4(C)[C@@H]2CC[C@H]1C3", "growth": "112%"},
      {"smiles": "CCOC(=O)c1ccc(Nc2ccnc(SCC(=O)c3ccc(C#N)cc3)n2)cc1", "growth": "76.2%"},
      {"smiles": "O=S(=O)(c1cccc(NC2=Nc3cccc4cccc2c34)c1)N1CCCC1", "growth": "59%"},
      {"smiles": "COc1ccccc1N1CCN(C(=O)c2ccc3nc(NC(=O)c4ccc(NCCc5ccccc5)c([N+](=O)[O-])c4)sc3c2)CC1", "growth": "102%"},
      {"smiles": "CCN(CC)CCOC(COc1cc(C)cc(C)c1)COc1cc(C)cc(C)c1", "growth": "48.9%"},
      {"smiles": "COc1ccc(Nn2c(SCC(=O)Nc3nc(-c4ccc(Cl)cc4)cs3)nc(C)c2C)cc1", "growth": "43.9%"},
      {"smiles": "CC1=CC2(C)/C=C(C)/C=C\\CC(O)/C=C3/C=CC(=C4C(=O)OC2(CC1C)C4=O)OC3", "note": "(stereo not drawn)", "growth": "41.4%"}
    ]}
  ]
}
